Source: PubChem BioAssay AID2101 (National Center for Advancing Translational Sciences (NCATS), 2009)
The campaign covered roughly 330,000 compounds. About 300 (0.091%) were called active. A call without a number means that no potency is given here. Roughly 4% stayed inconclusive and do not appear here. The call rests on the fitted dose curve; in most records, active means well fitted inhibition curve with a large enough effect; inconclusive means small, poorly fitted or top-dose-only effect, or effect the other way, or another doubt; inactive means no such curve, though single readings can be large or run the other way. Only a selection was taken, and actives are over-represented in it overall.

Molecular target: Lysosomal acid glucosylceramidase (Homo sapiens) (UniProt P04062)
Experiment: qHTS Assay for Inhibitors and Activators of N370S glucocerebrosidase as a Potential Chaperone Treatment of Gaucher Disease
Settings: N370S GC spleen homogenate, 4MU-glucoside fluorescence; series mostly up to 59.4 µM
Potency means the concentration at half of the fitted maximal effect.

| Compound | activity change, negative = inhibition | Potency |
| --- | --- | --- |
| CCOC(=O)Cc1csc(SCC(=O)Nc2ccc(C)cc2F)n1 | inactive |  |
| CC(C)C(NS(=O)(=O)c1ccc(-c2ccc(Br)cc2)cc1)C(=O)O (stereo not drawn) | inactive |  |
| O=C1CN(Cc2ccccc2)S(=O)(=O)c2ccccc21 | inactive |  |
| Nc1nc2c(ncn2[C@@H]2O[C@H](COP(=O)(O)OP(=O)(O)OP(=O)(O)O)[C@@H](O)C2O)c(=O)[nH]1 (stereo partly drawn) | inactive |  |
| CCCCNc1nc(C)nc2c1nc(-c1ccccc1)n2CCCCN(CC)CC | inactive |  |
| C[C@]12CC[C@@H]3C(=CCc4cc(O)ccc43)[C@@H]1CCC2=O | inactive |  |
| Cc1ccc(SCC(CC(C)C)N2CCN(CCc3ccccc3)CCC2=O)cc1 (stereo not drawn) | inactive |  |
| Oc1ccc(-c2c(-c3ccccc3)nn3c(C(F)(F)F)cc(C(F)(F)F)nc23)cc1 | inactive |  |
| CCC1=Nc2cc(C(=O)NCCCN3CCOCC3)ccc2Sc2ccc(Br)cc21 | inactive |  |
| c1cncc(CNc2ccnc(-c3ccc4c(c3)OCO4)n2)c1 | inactive |  |
| O=c1c(O)c(-c2ccc(O)cc2)oc2ccccc12 | inactive |  |
| COCCNc1nc(-c2ccccc2)nc2c1oc1ccccc12 | inactive |  |
| C=CCC1CCC(=O)N2CCCC12 (stereo not drawn) | inactive |  |
| C/C=C(\C)C(=O)OC1C(OC(=O)C2(C)OC2C)c2cc3ccc(=O)oc3cc2OC1(C)C (stereo not drawn) | inactive |  |
| CCC(=O)OCCNc1nc(-c2ccccc2)nc2ccccc12 |  | 2 µM (active) |
| CC1CC[C@@]23CCC4(C)[C@@]5(C)CCC6C(C)(C)C(O)CC[C@@]6(C)C5C=C[C@@]4(OC2=O)C3C1C (stereo partly drawn) | inactive |  |
| O=C(NCc1ccco1)O[C@@H]1C(=O)c2cc(Br)ccc2O[C@H]1c1ccc2c(c1)OCO2 | inactive |  |
| O=C(COc1ccccc1O)NC1CCCC1 | inactive |  |
| CC(=O)OCCC(C)C | inactive |  |
| CC(OC(=O)Cc1ccc(F)cc1)C(=O)N1CCc2ccccc21 (stereo not drawn) | inactive |  |
| CCc1nnc(NC(=O)C2CCN(C(=O)c3ccccc3C)CC2)s1 | inactive |  |

| Compound | activity change, negative = inhibition | Potency |
| --- | --- | --- |
| COc1cc(C(c2c(NC(=O)c3ccco3)sc(C)c2C)N2CCOCC2)cc(OC)c1OC (stereo not drawn) | inactive |  |
| Cc1nc(-c2ccc(F)cc2)c(CC(=O)N(C)CC(=O)Nc2c(C)cccc2C)s1 | inactive |  |
| CCN(CC)/[N+]([O-])=N/Oc1cc(O/[N+]([O-])=N/N2CCCC2CO)c([N+](=O)[O-])cc1[N+](=O)[O-] (stereo not drawn) | inactive |  |
| CCCN(c1ccc(C(C)C)cc1)S(=O)(=O)c1c(C)[nH]c(=O)[nH]c1=O | inactive |  |
| CCn1c(=O)c(=O)n(CC)c2cc(N3CCCCC3)c(NC(=O)c3ccc(Cl)cc3)cc21 | inactive |  |
| COc1cccc(N(CC(=O)NC2CCCCCC2)S(=O)(=O)c2ccccc2)c1 | inactive |  |
| CCNc1ncc2ncc(=O)n(Cc3cccc(OC)c3)c2n1 | inactive |  |
| Cc1occc1-c1nnc(SCC(=O)NC2(C#N)CCCC2)n1C | inactive |  |
| BrC1C(Br)C(Br)C(Br)C(Br)C1Br (stereo not drawn) | inactive |  |
| COC(=O)[C@H]1C[C@@H]1[C@H](NC(=O)Oc1ccc(F)cc1)c1ccccc1 | inactive |  |
| C#CCOCCOCCOCCNc1nc(N2CCN(C(=O)CCCCCCCCCCNC(=O)Cn3cc(CCCCCN)nn3)CC2)nc(N2CCN(C(=O)CCCCCCCCCCNC(=O)[C@H](CO)n3cc(CCCSC)nn3)CC2)n1 | inactive |  |
| COC(=O)C1(Cc2ccccc2)C=C2C(=C(C)C(=O)C2C)CN1 (stereo not drawn) | inactive |  |
| CC(C)=CCC[C@]1(C)[C@@H](CC=C(C)C)C[C@@]2(CC=C(C)C)C(=O)[C@]1(C(=O)C(C)C)C(=O)C(CC=C(C)C)=C2O | inactive |  |
| CC(C)C(NC(=O)c1c(F)cccc1F)C(=O)NCc1ccncc1 (stereo not drawn) | inactive |  |
| Oc1ccc(N=Cc2c(O)ccc3ccccc23)cc1 |  | 12.6 µM (active) |
| CC(=O)c1ccc(OCCCC(=O)Nc2ccc(C)c(S(=O)(=O)N3CCOCC3)c2)cc1 | inactive |  |
| CCC(C)C(N=C1NS(=O)(=O)c2ccccc21)C(=O)N1CCC(C)CC1 (stereo not drawn) | inactive |  |
| CCN(CC)S(=O)(=O)c1ccc(CNC(=O)CN2C(=O)NC3(CCc4ccccc43)C2=O)cc1 (stereo not drawn) | inactive |  |
| Cc1cccc(N2CCN(S(=O)(=O)c3ccc(-c4cc(C)no4)s3)CC2C)c1 (stereo not drawn) | inactive |  |
| CN(CC(=O)Nc1cccc(F)c1)C(=O)CC1CCCC1 | inactive |  |
| CN1CCN(S(=O)(=O)c2ccc(N3CCN(c4ccccc4O)CC3)c([N+](=O)[O-])c2)CC1 | inactive |  |

| Compound | activity change, negative = inhibition | Potency |
| --- | --- | --- |
| COC(=O)C(CC(C)C)NS(=O)(=O)c1cc(Br)ccc1Br (stereo not drawn) | inactive |  |
| CC1Cc2ccccc2N1S(=O)(=O)c1cccc(C(=O)NCC(c2ccco2)N2CCCC2)c1 (stereo not drawn) | inactive |  |
| CC1(C(=O)OCC(=O)Nc2ncc(Cl)cc2Cl)CC1(Cl)Cl (stereo not drawn) | inactive |  |
| CCOC(=O)C1=C(C)NC2=C(C(=O)CC(C)(C)C2)C1c1ccsc1 (stereo not drawn) | inactive |  |
| Cc1cccc(CNc2ccnc(-c3cccnc3)n2)c1 | inactive |  |
| O=C(CCNS(=O)(=O)c1ccccc1)NCCCc1ccccc1 | inactive |  |
| COc1cccc(CC(=O)N2CCc3nc(COc4ccccc4)c4c(c3C2)CO[C@@H](C)C4)c1 | 3.29% [at 12.8 µM] (inactive) |  |
| Cc1csc(NC(=O)C2CCN(S(=O)(=O)c3ccccc3)CC2)n1 | inactive |  |
| C[C@@H]1O[C@@H](O[C@@H]2[C@@H](O)[C@H](OCCc3ccc(O)c(O)c3)O[C@H](CO[C@@H]3O[C@H](CO)[C@@H](O)[C@H](O)[C@H]3O)[C@H]2OC(=O)/C=C/c2ccc(O)c(O)c2)[C@H](O)[C@H](O)[C@H]1O | inactive |  |
| COc1ccc(C2C(C#N)=C(/N=C/N3CCOCC3)OC3=C2C(=O)CC(C)(C)C3)cc1OC (stereo not drawn) | inactive |  |
| O=C(C1CC(=O)N(C2CCCC2)C1)N1CCN(c2cccc(C(F)(F)F)c2)CC1 (stereo not drawn) | inactive |  |
| Cc1nc2cc(-c3ccc(F)cc3)nn2c(N2CCOCC2)c1C | inactive |  |
| N#CCC(=O)Nc1ccc(C(=O)OCC(=O)Nc2sc3c(c2C#N)CCCC3)cc1 | inactive |  |
| C=CCOC(=O)C(=C)C | inactive |  |
| O=C(CN1CCN(C2CCS(=O)(=O)C2)CC1)N1N=C(c2ccc(Cl)cc2)CC1c1ccco1 (stereo not drawn) | inactive |  |
| Cc1ccc(-n2nc(C)c(C(=O)O)c2-n2cccc2)cc1 | inactive |  |
| C=CC(=C)CCC=C(C)C | inactive |  |
| CC(C)c1cnc(NC(=O)Cc2ccccc2)s1 | inactive |  |
| CCOCCOC(=O)C(C)Oc1ccc(Oc2ncc(C(F)(F)F)cc2Cl)cc1 (stereo not drawn) | inactive |  |
| CCOC(=O)Cn1c(=O)sc2cccc(Cl)c21 | inactive |  |
| CN(C)CCCNC(=S)NCc1ccc(Cl)cc1 | inactive |  |
